NS1 function inh: qHTS Assay for Inhibitors of Influenza NS1 Protein Function; 0.4% of 270,000 active; AID 2326, 2010; Potency, µM (doses to about 46.1 µM), inactives show top-dose activity, positive = more growth; also: potency is read from the fitted curve at half-maximal effect; actives are rising curves; nearly all actives have a fitted effect of over 50% in size
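Growth recovery, yeast-based: influenza A NS1 expressed in S. cerevisiae causes slow growth, and suppressors are detected by OD600. The parent strain without NS1 is used as positive control.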
Shiga inhibitor: A qHTS for Small Molecule Inhibitors of Shiga Toxin; Vero cells, Shiga toxin protein synthesis inhibition reporter; inhibition, % at 38.7 µM; 9.2% of 290,000 active; in the data active = inhibition mostly above about 28%, no sharp cut-off; inactive = mostly below about 43%; also: 0% is about no effect
Pf growth 48h: Primary qHTS for delayed death inhibitors of the malarial parasite plastid, 48 hour incubation. P. falciparum luciferase growth in erythrocytes, 48 h. 5.9% of 310,000 active. Potency, µM (doses to about 28.7 µM), for the others: top-dose activity change, negative = inhibition, most hits filed as inhibitors; active = well fitted inhibition curve with a large enough effect; inconclusive = small, poorly fitted or top-dose-only effect, or another doubt; inactive = no such curve, though single readings can be large or run the other way; also: potency is read from the fitted curve at half-maximal effect; % is scaled to controls: 0 for no effect and ±100 for the full control effect
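Luciferase-expressing parasites in RBCs, 2% Hct / 0.1% parasitemia final; RPMI 1640 + 0.5% Albumax; 37 C, 5% CO2, one generation; luminescence read-out, lower signal = inhibition.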
SARS PLpro yeast: qHTS of Yeast-based Assay for SARS-CoV PLP; S. cerevisiae expressing SARS-CoV PLpro, growth rescue; AID 485353, 2010; 0.19% of 330,000 active; Potency, µM (top dose mostly 32.9 µM), for inactives: top-dose activity, positive = growth rescue, actives largely listed as activators; also: potency is read from the fitted curve at half-maximal effect; 0% is about no effect; nearly all actives have a fitted effect of over 55% in size
Cycloheximide cs: Cycloheximide Counterscreen for Small Molecule Inhibitors of Shiga Toxin; cell reporter, cycloheximide protein synthesis inhibition counterscreen; max response, %; 12% of 300,000 active; in the data active = max response mostly above about 13%, no sharp cut-off; inactive = mostly below about 14%; also: read at 38.3 µM for the half of the compounds with a filed dose; 0% is about no effect
Pf growth 96h: Primary qHTS for delayed death inhibitors of the malarial parasite plastid, 96 hour incubation. P. falciparum luciferase reporter growth, 96 h. Potency, µM (series often up to 28.7 µM), without a hit: top-dose activity change, negative = inhibition, most hits filed as inhibitors. 6.9% of 320,000 active. AID 504834, 2011; active = well fitted inhibition curve with a large enough effect; inconclusive = small, poorly fitted or top-dose-only effect, or another doubt; inactive = no such curve, though single readings can be large or run the other way; also: potency is read from the fitted curve at half-maximal effect; % is scaled to controls: 0 for no effect and ±100 for the full control effect
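Luminescence readout: decreased luciferase signal marks inhibited growth of reporter-expressing P. falciparum in infected red cells (2% hematocrit, 0.05% parasitemia final), exposed to compound two generations (96 h, 37 C, 5% CO2).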
* marks the source's active call; other numbers are inactive results. An excerpt weighted towards active compounds, which were near 21% of everything screened. Unless noted, calls follow the shape of the full dose curve.

What do the screens show for `O=CN1CCN(c2c([N+](=O)[O-])c(=O)oc3ccccc23)CC1`?
NS1 function inh: -0.2%; Shiga inhibitor: 16.6; Pf growth 48h: 0.0%; SARS PLpro yeast: -0.3%; Cycloheximide cs: 4.4; Pf growth 96h: inconclusive

How did c1ccc(-n2nc3c(ccc4cnnc43)[nH]2)cc1 do in these assays?
NS1 function inh: -51.0%; Shiga inhibitor: 83.3*; Pf growth 48h: 52.1%; SARS PLpro yeast: -21.5%; Cycloheximide cs: 43.5*; Pf growth 96h: -7.7%

Results for O=S(=O)(NC1CCCCC1)c1ccc(Br)cc1 ?
NS1 function inh: -63.5%; Shiga inhibitor: -22.7; Pf growth 48h: 10.8%; SARS PLpro yeast: -0.9%; Cycloheximide cs: 1.0; Pf growth 96h: 36.0%

How did O=C1CSC(=Nc2ccccc2Cl)N1 do in these assays?
NS1 function inh: 1.5%; Shiga inhibitor: 23.2; Pf growth 48h: 12.2%; SARS PLpro yeast: 1.8%; Cycloheximide cs: 16.5*; Pf growth 96h: 38.1%

How did CS(=O)(=O)Nc1ccc(-c2ccc(/C=C3\SC(N)=NC3=O)o2)cc1 do in these assays?
NS1 function inh: 6.2%; Shiga inhibitor: -2.8; Pf growth 48h: -23.0%; SARS PLpro yeast: 2.3%; Cycloheximide cs: -1.8; Pf growth 96h: 3.29µM*

What do the screens show for `CN1C=C/C(=C\c2cc[n+](C)c3ccccc23)c2ccccc21`?
Shiga inhibitor: -17.1; Pf growth 48h: inconclusive; SARS PLpro yeast: -5.6%; Cycloheximide cs: -3.4; Pf growth 96h: 11.7µM*

What do the screens show for `COc1ccc(CCNC(=O)c2cc3c(=O)n4cccc(C)c4nc3n(CCCN3CCOCC3)c2=N)cc1`?
NS1 function inh: 3.4%; Shiga inhibitor: -3.5; Pf growth 48h: inconclusive; SARS PLpro yeast: 3.7%; Cycloheximide cs: -3.1; Pf growth 96h: inconclusive

Results for COC(=O)C1=C(CN2CCc3ccccc32)NC(=O)NC1c1cc(C)ccc1C (stereo not drawn) ?
NS1 function inh: inconclusive; Shiga inhibitor: 6.3; Pf growth 48h: 10.4µM*; SARS PLpro yeast: -6.8%; Cycloheximide cs: -1.4

Results for O=C(c1ccc(OC2CCN(CCc3ccccc3)CC2)cc1)N1CCCC(CO)C1 (stereo not drawn) ?
NS1 function inh: 6.3%; Shiga inhibitor: 12.6; Pf growth 48h: inconclusive; SARS PLpro yeast: 0.3%; Cycloheximide cs: 0.7; Pf growth 96h: inconclusive

Results for CC(C)CN(C)C(=O)CC1C(=O)NCCN1C (stereo not drawn) ?
NS1 function inh: -0.7%; Shiga inhibitor: -13.3; Pf growth 48h: -2.2%; SARS PLpro yeast: 1.0%; Cycloheximide cs: -2.4; Pf growth 96h: -2.4%

What do the screens show for `c1ccn(-c2ncnc3sc4c(c23)CCCC4)c1`?
NS1 function inh: -14.3%; Shiga inhibitor: -27.6; SARS PLpro yeast: 3.4%; Cycloheximide cs: 7.4; Pf growth 96h: inconclusive

How did Cc1ccc(OCCC(=O)OCC(=O)Nc2ccc(C)cc2Cl)cc1 do in these assays?
Pf growth 48h: 84.7%; SARS PLpro yeast: -1.5%; Pf growth 96h: 75.4%

How did Cc1ccc(C(=O)NC(=S)Nc2cccnc2Cl)cc1 do in these assays?
NS1 function inh: -3.0%; Shiga inhibitor: 90.8*; Pf growth 48h: 79.5%; SARS PLpro yeast: -4.7%; Cycloheximide cs: 46.7*; Pf growth 96h: 20.5%

What do the screens show for `Cc1ccc(-n2c(CCC(=O)O)ccc2-c2cccs2)cc1C`?
NS1 function inh: -9.6%; Shiga inhibitor: 39.1; Pf growth 48h: 4.7%; SARS PLpro yeast: -6.0%; Cycloheximide cs: 7.9*; Pf growth 96h: 34.0%

How did CCOc1ccc(/C=N/NC(=O)CN2CCCCCCC2)cc1 do in these assays?
Shiga inhibitor: 3.4; Pf growth 48h: -8.6%; SARS PLpro yeast: -4.9%; Cycloheximide cs: 5.4; Pf growth 96h: inconclusive

How did CCSc1nc(C2CC2)cc(-c2cccs2)c1C#N do in these assays?
NS1 function inh: -2.5%; Shiga inhibitor: 10.0; SARS PLpro yeast: -15.8%; Cycloheximide cs: 15.8*; Pf growth 96h: 2.2%

How did CC1=C(C(N)=O)S(=O)(=O)c2ccccc21 do in these assays?
NS1 function inh: -6.6%; Shiga inhibitor: -10.4; Pf growth 48h: 7.4%; SARS PLpro yeast: 0.2%; Cycloheximide cs: -4.0; Pf growth 96h: 40.0%

Results for COc1ccc(-c2cc(C(=O)Nc3ccccc3F)on2)cc1 ?
Shiga inhibitor: 79.7*; Pf growth 48h: 230.6%; SARS PLpro yeast: -2.8%; Cycloheximide cs: 32.7*; Pf growth 96h: 89.0%

How did O=C(O)CCC(=O)N1CC=C(c2ccccc2)CC1 do in these assays?
NS1 function inh: 4.6%; Shiga inhibitor: 78.6*; SARS PLpro yeast: 2.4%; Cycloheximide cs: 49.7*; Pf growth 96h: inconclusive

How did CCNC(=O)N1CCCC(C(=O)c2ccc3cc(OC)ccc3c2)C1 (stereo not drawn) do in these assays?
NS1 function inh: -5.9%; Shiga inhibitor: 25.7; Pf growth 48h: inconclusive; SARS PLpro yeast: -3.0%; Cycloheximide cs: 20.0*; Pf growth 96h: inconclusive

Results for CCCCNC(=O)CSc1nc(N)c(C(=O)Nc2ccc(OC)cc2)s1 ?
NS1 function inh: 5.5%; Shiga inhibitor: 27.8*; Pf growth 48h: 53.5%; SARS PLpro yeast: -0.3%; Cycloheximide cs: 29.7*; Pf growth 96h: 26.6%

Results for COc1ccc(CNC(=O)C2(C)Cc3ccccc3C(=O)O2)cc1 (stereo not drawn) ?
NS1 function inh: 2.8%; Shiga inhibitor: -4.8; Pf growth 48h: 26.8%; SARS PLpro yeast: -0.3%; Cycloheximide cs: -2.1; Pf growth 96h: -9.3%

How did COc1ccc(-c2nc(CN(Cc3cnn(C)c3)C(C)C)c(C)o2)c(OC)c1 do in these assays?
NS1 function inh: 6.7%; Shiga inhibitor: -12.5; Pf growth 48h: 12.2%; SARS PLpro yeast: 0.0%; Cycloheximide cs: -2.0; Pf growth 96h: -2.4%

What do the screens show for `CCCCn1c(-c2cccc3ccccc23)nc2cc3[nH]c(=O)c(C(C)C)nc3cc21`?
NS1 function inh: 19.8%; Shiga inhibitor: -1.0; Pf growth 48h: inconclusive; SARS PLpro yeast: -16.2%; Cycloheximide cs: -2.8; Pf growth 96h: inconclusive

Results for O=C(c1ccco1)N1N=C(c2cccs2)CC1c1cc([N+](=O)[O-])ccc1O (stereo not drawn) ?
NS1 function inh: -4.0%; Shiga inhibitor: -1.8; Pf growth 48h: 4.9%; SARS PLpro yeast: 18.2%; Cycloheximide cs: 10.4; Pf growth 96h: inconclusive

Results for Cc1ccc2c(Cl)cc(Cl)c(OCC(=O)NC(C)(C)C)c2n1 ?
Shiga inhibitor: -2.3; Pf growth 48h: 11.7µM*; SARS PLpro yeast: -1.1%; Cycloheximide cs: -2.2; Pf growth 96h: inconclusive

What do the screens show for `Cc1cccc(C(=O)Nc2ccc(C(=O)N/N=C/c3cccnc3)cc2)c1`?
NS1 function inh: 10.8%; Shiga inhibitor: 20.0; Pf growth 48h: inconclusive; SARS PLpro yeast: -0.7%; Cycloheximide cs: -4.9; Pf growth 96h: -10.3%

Results for COC(=O)c1ccc(CSc2nc3c(cnn3-c3ccc(F)cc3)c(=O)[nH]2)o1 ?
NS1 function inh: 8.3%; Shiga inhibitor: 8.9; Pf growth 48h: 13.2%; SARS PLpro yeast: -9.9%; Cycloheximide cs: -2.6; Pf growth 96h: inconclusive

What do the screens show for `O=C(c1cc(-c2ccc(F)cc2)nc2ccccc12)N1CCN(C2CCS(=O)(=O)C2)CC1` (stereo not drawn)?
Pf growth 48h: -7.7%; SARS PLpro yeast: 1.8%; Pf growth 96h: inconclusive
